Screening results (PubChem)
Most compounds without a hit are left out; they make up all but 19% or so of the library.
TDP1 cell CPT = DT40-hTDP1 cell growth loss with CPT | chicken DT40 Tdp1-/-;hTDP1 cells + 20 nM CPT, ATP luminescence, 48 h | Potency, µM (highest dose often 46.2 µM), hits mostly inhibitors | 420,000 compounds, 12% hits; also: nearly all actives have a fitted effect of over 55% in size
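Chicken DT40 Tdp1-/- cells complemented with human TDP1, 400 cells/well, exposed to compounds plus 20 nM camptothecin for at least 48 h at 37 C; viability read as ATP content by CellTiter-Glo luminescence.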
uPA surface inh = blocks generation of uPA at the cell surface; 330,000 compounds, 0.31% hits; cell surface uPA generation assay, qHTS; Potency, µM (doses to about 38.3 µM), actives largely listed as inhibitors; active = well fitted inhibition curve with a large enough effect; inconclusive = small, poorly fitted or top-dose-only effect; inactive = no such curve, though single readings can be large or run the other way; tested in mouse RAW 264.7 cells; also: nearly all actives have a fitted effect of over 55% in size
HT1080NT lethal = kills 2HG-producing HT-1080-NT fibrosarcoma cells. HT-1080-NT fibrosarcoma viability, CellTiter-Glo ATP luminescence, 48 h. Potency, µM (doses to about 46.1 µM), actives largely listed as cytotoxic. 360,000 compounds, 1.6% hits;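 also: NT is the 2HG producing partner of a matched IDH1 knockdown line; nearly all actives have a fitted effect of over 55% in size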
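Fibrosarcoma NT cells, 750 per well in 5% FBS RPMI, were exposed to compound for 48 hours. Viability: CellTiter-Glo luminescence.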
TDP1 cell noCPT = qHTS for Inhibitors of human tyrosyl-DNA phosphodiesterase 1 (TDP1): qHTS in cells in absence of CPT; 420,000 compounds, 15% hits; DT40 Tdp1-/- hTDP1 cells, no CPT, ATP luminescence, 48 h; AID 686978, 2013; Potency, µM (highest dose often 46.2 µM), hits mostly inhibitors; also: nearly all actives have a fitted effect of over 55% in size
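Chicken DT40 Tdp1-/- cells stably complemented with human TDP1 were seeded at 400 cells/well with DMSO in place of 20 nM camptothecin. After compound pinning, cells grew at least 48 hr at 37 °C; viability read by CellTiter-Glo luminescence.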
IL1B secr inh = inflammasome signaling inhibition, IL-1 beta readout | THP-1 LPS/ATP IL-1B secretion, AlphaLISA, 16 h; active compounds read low | activity change, % at 57.5 µM | 360,000 compounds, 4.7% hits | AID 743279; in the data active = activity change below about -50%; inconclusive = mostly about -30% to -49%
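THP-1 cells pretreated 1 hr with compounds (up to 57.5 uM final), then stimulated with LPS (250 ng/mL final) plus ATP (1.25 mM final); secreted IL-1B measured by AlphaLISA after 16 hr, decreased signal indicating inhibition.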
HT1080 IDH1KD tx = toxicity to HT-1080 IDH1 knockdown cells (counter line). 360,000 compounds, 2% hits. HT-1080 IDH1 knockdown viability, ATP luminescence, 48 h. Potency, µM (series often up to 46.1 µM), hits mostly cytotoxic
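Viability of IDH1-knockdown HT-1080 fibrosarcoma cells was assessed by CellTiter-Glo after 48 h at 37 °C with titrated compound; concentration-effect curves were classified by fit quality and response size.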
A number is an active result; - = inactive; ? = inconclusive; . = not tested or not shown; [ ] = remark or other dose. Unless noted, calls follow the shape of the dose curve; as a rule, active = well fitted curve in the direction sought with a large enough effect; inconclusive = small, poorly fitted or top-dose-only effect, or another doubt; inactive = no such curve, though single readings can be large; an effect the other way counts as inactive or inconclusive.

SMILES	TDP1 cell CPT	uPA surface inh	HT1080NT lethal	TDP1 cell noCPT	IL1B secr inh	HT1080 IDH1KD tx
COc1ccc(C(=O)ON=C(C)c2nccs2)cc1	-	.	-	-	-	-
CCc1nnc(NC(=O)c2sc3nc4c(cc3c2N)CCCCC4)s1	?	-	-	?	-	-
O=C(/C=C/c1ccc2ccccc2n1)c1cc(Cl)ccc1O	?	-	-	?	-	-
O=C(c1cnn(-c2nccc(-c3ccccc3F)n2)c1C1CC1)N1CCN(CCO)CC1	-[9.04 µM]	.	.	-	.	.
CCOC(=O)c1c(C)n(C(=O)c2ccco2)c(=O)n1C(=O)c1ccco1	-	-	-	-	-68.3	-
O=C(NC1CCCCC1)C(CCc1ccccc1)N1CCOCC1 (stereo not drawn)	-	.	-	-	-	-
Cc1nn(C(C)C(=O)NCc2ccco2)c(C)c1[N+](=O)[O-] (stereo not drawn)	-	-	-	-	-	-
O=C(C=Cc1ccccn1)c1ccccc1O	2.9µM	-	-	3.7µM	-94	-
COc1ccc(N=C2SCC(=O)N2CCc2ccc(OC)c(OC)c2)cc1	?	-	-	26µM	-	-
CC1(C(=O)Nc2ccccc2)CCN1C(=O)C1(c2ccc(Cl)cc2)CC1 (stereo not drawn)	?	.	-	3.7µM	-	-
CCc1nc2ccc(C(=O)NCCCN3CCCC3=O)cn2c1N(CC)CCN(C)C	-	.	-	-	-	-
COc1ccc2[nH]c(=O)c(CN(Cc3ccc4c(c3)OCO4)C(C)=O)cc2c1	?	-	-	-	-	-
Cc1cccc(-c2noc(-c3ccc(NC4CCCC4)c([N+](=O)[O-])c3)n2)c1	-	.	.	-	.	.
O=C(CSC1=Nc2ccccc2N=C(c2ccc(F)cc2)C1)Nc1cccc(C(F)(F)F)c1	?	.	.	23.1µM	.	.
CC(=O)N1CCc2c(sc(NC(=O)CS(=O)(=O)c3ccc(F)cc3)c2C#N)C1	?	-	-	-	-	-
CN(C)CCOCCOc1ccc(Cl)cc1C(C)(C)C	?	-	?	?	-56	?
CCN1CCC(NCCc2ccc(F)cc2)CC1	?	-	-	?	-54	-
COc1cccc(CN(C(=O)Cc2c[nH]c3ccccc23)C(C(=O)NC2CCCCC2)c2ccc(C)o2)c1 (stereo not drawn)	16µM	-	-	16µM	-68	?
CCN(CC1CCCO1)C(=O)c1cc(COc2ccc(OC)cc2Cl)on1 (stereo not drawn)	?	-	-	-	-	-
COCCOC(=O)c1c(C)oc2ccc(O)c(CN3CCC(C)CC3)c12	-	-	-	-	-	-[9.24 µM]
COc1ccc(CCNC(=O)[C@H](C)N2C(=O)N3CCc4c([nH]c5ccccc45)[C@@]3(C)C2=O)cc1OC	?	-	-	?	-	-
CCOc1ccc(CCNC(=O)c2cccc(S(=O)(=O)N3CC(C)OC(C)C3)c2)cc1OCC (stereo not drawn)	?	-	-	9.2µM	-	-
Cc1ccc(C(=O)COC(=O)CN2C(=O)C3C4CC(C(Br)C4Br)C3C2=O)cc1 (stereo not drawn)	-	-	?	-	-	-
COc1cccc(-c2nc(S(=O)(=O)c3ccc(C)cc3)c(N3CCCCCC3)o2)c1	23µM	.	.	4.6µM	.	.
COc1cc(S(=O)(=O)N2CCOCC2)cc(C(=O)c2nccn2C)c1OC	-	-	-	-	-	-[9.24 µM]
SMILES	TDP1 cell CPT	uPA surface inh	HT1080NT lethal	TDP1 cell noCPT	IL1B secr inh	HT1080 IDH1KD tx
CCc1cc(=O)n2[nH]c(C)c(-c3ccccc3OC)c2n1	-	-	-	?	-	-
O=c1c(-c2cc(F)cc(F)c2)nc2cnc(N3CCOCC3)nc2n1C[C@H]1CCCO1	-	.	.	-	.	.
Cn1c(CCNC(=O)c2ccco2)nc2cc(NS(=O)(=O)c3ccccc3)ccc21	21µM	-	-	?	-	-
CCOC(=O)n1c2ccccc2c(=O)n1CCO	-	.	?	-	-	-
CC(C)C(NC(=O)C(NC(=O)C1OC2OC(C)(C)OC2C2OC(C)(C)OC12)C(C)C)C(=O)O (stereo not drawn)	-	-	-	-	-	-
CCc1nc(SCC(=O)c2cccs2)c2oc3ccccc3c2n1	?	-	-	18µM	-	-
C/C(=N\NC(=O)c1cccc(S(=O)(=O)N2CCCC2)c1)c1cccs1	?	-	-	-	-	-
CC(NC(=O)c1cc(S(=O)(=O)N(C)C)ccc1Cl)C1CC2CCC1C2 (stereo not drawn)	16µM	-	-	9.2µM	-	-
Clc1cccc(Cl)c1C[n+]1ccc2ccccc2c1	1.64µM	-	-	1.46µM	-	?
Clc1ccc(OCCCN2CCCCC2)c(Br)c1	?	-	-	?	-	-
COc1ccc(C=CC(=O)c2cc(O)ccc2O)cc1	?	-	16.4µM	?	?	18.4µM
CC(C)NC(=O)Nc1cccc2c1O[C@H](CN(C)C(=O)NC1CCCCC1)[C@@H](C)CN([C@H](C)CO)C2=O	-	-	-	-	-	-
COC(=O)c1cc(NC(=O)c2cccc(F)c2)cc(C(=O)OC)c1	-	-	-	?	-	-
CC(C)(C)c1ccc(C(=O)N2CCC2(C)C(=O)NCc2ccc3c(c2)OCO3)cc1 (stereo not drawn)	12µM	.	-	9.2µM	-	?
Cc1ccc(-c2cnc(NC(=O)c3cccc(Br)c3)s2)c(C)c1	?	-	-	?	-58	-
C[C@@H]1CN([C@@H](C)CO)C(=O)CCCn2nncc2CO[C@H]1CN(C)S(=O)(=O)c1ccc(-n2cccn2)cc1	-	.	-	-	-	-
CCc1ccc(NC(=O)C(=O)NCC(c2ccc3c(c2)OCO3)N2CCOCC2)cc1 (stereo not drawn)	-	.	.	-	.	.
CCN(CC)S(=O)(=O)c1ccc(C(=O)NCCSc2c[nH]c3ccccc23)cc1	21µM	-	-	?	-	-
Cc1nc2cc(NS(=O)(=O)c3c(C)c(C)cc(C)c3C)ccc2s1	20µM	-	13µM	11µM	-	13µM
CC[C@@H](C(=O)[C@@H](C)[C@@H](O)[C@H](C)CCc1ccc(C)c(O)c1C(=O)O)[C@H]1O[C@](CC)([C@H]2CC[C@](O)(CC)[C@H](C)O2)C[C@@H]1C	2.59µM	-	1.64µM	2.31µM	-91.6	6.51µM
Cc1cccc(CCNC(=O)c2ccc3c(c2)N(Cc2ccccc2F)C(=O)c2ccccc2S3)c1	-	.	.	?	.	.
Cc1cc(Cl)ccc1OCC(=O)Nc1cccc(S(=O)(=O)NC2=NCCCCC2)c1	11.6µM	-	-	18.4µM	-71.5	-
O=C(c1ccco1)N1CCN(CC(=O)N2CCCc3c2c(=O)oc2ccc(O)cc32)CC1	-	.	-	-	-	-
CCOC(=O)c1cc(-c2ccccc2)n(CCCC(=O)Nc2ccc(C)c(Cl)c2)c1C	?	.	.	23.1µM	.	.
